# The campaign covered roughly 69,000 compounds. About 8,600 (12%) showed an effect of 50% or more. The sample holds strong results, similar compounds and a random draw of the others, so the mix is not that of the screen.
# Test system: Plasmodium berghei
# Experiment: Screen against P. berghei liver stage (PbLuc), transformed with Luciferase, at 10uM
# Format: functional, HepG2
# Conditions: tested at 10 uM
row,SMILES,INHIBITION [%]
1,COc1ccc(-c2cc3nn(CC(N)=O)c(=O)n3c(C)n2)cc1,14.3
2,CCCN1CCCC(O)(c2nc(C)c(COc3ccccc3)s2)CC1 (configuration not stated),27.6
3,O=C1CC2(CCN(Cc3ncc[nH]3)CC2)CN1Cc1ccc(Cl)cc1,12.4
4,CCOc1ccc(NC(=O)c2cc3c([nH]c2=O)CCC3)cc1,-29.6
5,c1nc2c(c(C3CC3)n1)CCN(CC1CCOC1)CC2 (configuration not stated),13.6
6,COc1ccc(C(N)=O)cc1NCc1ncc(-c2cccs2)o1,69.7
7,CC(C)(C)S(=O)(=O)CCNC(=O)c1ccc2ccccc2c1,-35.8
8,Cc1cc2n(n1)CC(CNCc1ccc(OCC3CC3)nc1)CN2 (configuration not stated),60.7
9,O=C1CC(c2ccncc2)C2(CCN(CCO)CC2)N1 (configuration not stated),47.8
10,Nc1nnnn1NCc1cccc2ccccc12,23.4
11,Cc1cccc(N2CCN(C(=O)NC(C)c3nncn3C)CC2)c1C (configuration not stated),-48.4
12,Cc1ncccc1C(=O)NCC(C)Oc1ccc(F)cc1 (configuration not stated),10.1
13,CS(=O)(=O)N1C[C@@H]2COC[C@]2(COCC(=O)N2CCCC2)C1,28.5
14,CN1CCCC(c2cccc(CCC(N)=O)n2)C1 (configuration not stated),-4.51
15,c1csc(N2CCN(Cc3cc4n(n3)CCNC4)CC2)n1,-90.8
16,CNc1nc(C2CCCN(C(=O)CNC(C)=O)C2)nc2c1CN(C)CC2 (configuration not stated),42.4
17,Cc1cnc(C(=O)N2CCN(c3ncc4c(n3)CCOC4)CC2)cn1,27.4
18,CC(=O)c1ccc(NC(=O)c2ccc3c(c2)C2(CCCCC2)CN3)cc1,64.7
19,O=C(O)[C@@H]1CCN(C(=O)c2ccccn2)[C@@H]1c1ccc(F)cc1,-8.58
20,CCNC(=O)[C@@H]1C[C@H](N)CN1Cc1ccc(-c2cc[nH]n2)o1,61.9
21,CC(C)c1nc(CN(C)C(=O)c2cn3ccsc3n2)cs1,50.5
22,Cc1nn(C)c2ncnc(N3CCCC(OCc4cccnc4)C3)c12 (configuration not stated),25.1
23,COc1cc(S(=O)(=O)N2C[C@@H](C)[C@@](C)(O)C2)c(C)cc1C,54.5
24,CN(C)C(=O)CN1C[C@H]2CC[C@@H](C1)N(Cc1c(F)cccc1Cl)C2,29.8
25,CSCCC(C)(O)CNS(=O)(=O)Cc1cccc(C)c1 (configuration not stated),17
26,Cc1ccc(-c2nc(CN3CCN(CCO)CC3)co2)cc1,27.4

row,SMILES,INHIBITION [%]
1,O=C1CCSCC(C(=O)N2CCCCC2)N1 (configuration not stated),-18.3
2,O=C(c1ccco1)N1CCC2(CCCN(c3ncc(F)cn3)C2)C1 (configuration not stated),43
3,CC(=O)NCc1nnc2n1CCN(c1nc(C)nc3sccc13)CC2,55
4,Cc1cc(F)ccc1S(=O)(=O)N1C[C@@H](C)[C@@](C)(O)C1,52.5
5,c1cnc(N2CC3(CCN(CC4CCOC4)CC3)c3ccccc32)nc1 (configuration not stated),18.7
6,CCN(CC)S(=O)(=O)c1ccc(CNC(=O)N2CCCCCC2)cc1,54.3
7,Cn1cc(C(=O)NCc2cncc3c2CCN(c2ccccn2)C3)cn1,34
8,CC(C)(C)c1nc2cc(NC(=O)Cn3ccc(=O)[nH]c3=O)ccc2o1,20
9,Cc1cnc(N2CCOCC3(CCN(c4ccccn4)C3)C2)nc1 (configuration not stated),34.4
10,Cn1c(N)c2c(=O)n(C)c(-c3ccccc3)cc2c(C#N)c1=O,0.868
11,CCS(=O)(=O)N1CC[C@@H]2[C@H](CC1)N(Cc1cccnc1)CCS2(=O)=O,5.56
12,CN(C)c1ccc(NC(=O)NCC2CCOC2)cn1 (configuration not stated),77.85
13,Cc1nc(C2CCCN(C(=O)c3ccnc(N(C)C)c3)C2)no1 (configuration not stated),-27
14,COc1cc(OC)cc(C2CC(=O)Nc3c2nc2n3CCCC2)c1 (configuration not stated),1.19
15,Cc1ccc(-c2nnn(CCN3C(=O)CCC3=O)n2)cc1,-47.1
16,CCN1CCC2(CC1)CN(CCO)c1ccccc12,-7.94
17,CN1CCCC1CNC(=O)CCCOc1ccc(Cl)cc1 (configuration not stated),24.665
18,Cc1ccnc(C2(C)CCCN2C(=O)c2cnccn2)n1 (configuration not stated),6.32
19,O=C(c1ccnc(C2CCNCC2)c1)N1CCCC1,7.43
20,CCc1ccc(C(=O)N2CCN(Cc3ccc(F)cc3)CC2)s1,68.5
21,CSC1(CNC(=O)NC(C)Cc2cccc(F)c2)CCOCC1 (configuration not stated),-12.5
22,COC(=O)C(C)N(Cc1cc(C)on1)C1CC1 (configuration not stated),52.2
23,O=C(NC[C@H]1C[C@@H]2CCN1C[C@@H]2CN1CCCCC1)Nc1ccsc1,33.2
24,COc1ccc(C)cc1NS(=O)(=O)c1ccc(CCNC(C)=O)s1,-1.04
25,COCc1cc(N2CCN(Cc3ccncc3)CC2)n2nccc2n1,48.5
26,COc1ccccc1N1CCN(C(=O)Cn2nccc2C)CC1(C)C,-56.6

row,SMILES,INHIBITION [%]
1,O=C(O)COCC(=O)NC1CC2(CCCCC2)Oc2ccccc21 (configuration not stated),3.91
2,CCCN(CC)C(=O)c1ncn2c1CN(C)S(=O)(=O)c1ccccc1-2,-49.7
3,CNC(=O)CCN1CCC(c2nnc(Cn3cccn3)n2C2CC2)CC1,-0.71
4,O=C(CNC(=O)c1ccc2c(c1)CCC2)NCCNc1ncccn1,-24.3
5,CCCN1CCN(C(=O)CCn2cccc2)CC1,16.8
6,COCC(=O)N1CCCC1c1csc(Nc2cnccn2)n1 (configuration not stated),44.1
7,COc1cccc(-n2nnc(C(=O)N3CCC(C(N)=O)CC3)c2C)c1,13.115
8,COC1(CNC(=O)c2ccc3nsnc3c2)CCSC1 (configuration not stated),-3.83
9,CC(C)(C)C(CCO)NC(=O)Nc1ccccc1 (configuration not stated),43.7
10,Cc1[nH]c2nc(CNc3cccc(Cl)c3)nn2c(=O)c1C,-10.7
11,O=C(c1ccnnc1)N1C[C@H](Oc2ccccn2)[C@H]2OCCC[C@H]21,-15.9
12,CC(C)CN1CCN(C(=O)CCn2cccn2)CC1,2.4
13,Cc1cc(C)cc(CCC(=O)N(C)CCc2cn[nH]c2)c1,-10.2
14,CCc1n[nH]c(C2CN(C(=O)Cn3ccccc3=O)CCO2)n1 (configuration not stated),53
15,CNC(=O)c1cccnc1Oc1ccccc1,9.89
16,Cc1nc(C)c(C(=O)N2CCCc3c(F)cccc32)o1,35.2
17,CC(NC(=O)NCc1cccs1)c1ccc2c(c1)CCC(=O)N2 (configuration not stated),-27.8
18,Cc1ccoc1C1=NNC(=CN2CCCC(Cn3cncn3)C2)O1 (configuration not stated),27.1
19,CSCc1nc(CCNC(=O)C2CCCN(C(C)=O)C2)cs1 (configuration not stated),-90.8
20,Cn1c(NCC(O)c2ccccc2F)c(C#N)c(=O)n(C)c1=O (configuration not stated),-5.25
21,Cc1nc[nH]c1CN(C)Cc1cnn(-c2ccc(F)cc2)c1,-5.22
22,CCOCCN1CCN(C(C)c2nc(C3CC3)no2)CC1 (configuration not stated),0.55
23,COCCNC(=O)[C@H]1C[C@@H]2CCN(CCc3ccccc3)C[C@@H]2O1,22.9
24,O=C(c1ccnnc1)N1CCc2ncnc(C3CCOC3)c2CC1 (configuration not stated),38.1
25,Nc1nc(CNc2nccc(CCC(F)(F)F)n2)cs1,32.7
26,CC(O)(CN1CCN(CCO)CC1)c1cccc(C(F)(F)F)c1 (configuration not stated),-14

row,SMILES,INHIBITION [%]
1,Cc1ccc(NC(=O)C2CSCN2C(=O)c2cccnc2)c(C)c1 (configuration not stated),0.8
2,CC1=NN(CC(=O)N2CC[C@@H]3[C@@H](CCC(=O)N3CC(C)C)C2)CC1,56.7
3,Cc1ccc(CN2CCn3c(CN(C)C(C)C)cnc3C2)s1,7.53
4,CN(C)CC(C)(C)Cn1cnc(-c2ccccc2)c1-c1ccncc1,-18.1
5,Cn1ccnc1CN1CCCCC1Cn1cccn1 (configuration not stated),59.7
6,CCCNC(=O)CCNC(=O)N1CCC(=Cc2ccccc2)CC1,9
7,CN1C(=O)CC(c2ccncc2)C12CCN(c1ncccn1)CC2 (configuration not stated),29.4
8,Cc1cnc(CN2CCN(c3nc(C)cs3)C(C)C2)cn1 (configuration not stated),78.8
9,c1ccc(CN2CCC3(COCc4cnc(NCC5CC5)nc43)C2)cc1 (configuration not stated),43.9
10,Cc1nnn2c1COCC(CNC(=O)c1ccc[nH]1)C2 (configuration not stated),26.5
11,CC1CCc2n[nH]c(C(=O)NCCCc3ccccn3)c2C1 (configuration not stated),-41.8
12,O=C(O)Cc1nc2nccc(-c3ccc(F)cc3)n2n1,11.5
13,N#Cc1ccc(F)c(CN2CCNC(=O)C2c2cccs2)c1 (configuration not stated),23.1
14,O=C(c1ccccc1F)N1CCOC(c2nc(-c3ncccn3)no2)C1 (configuration not stated),18.9
15,CN(C)[C@@H]1CN(C(=O)c2ccc(C#N)cc2)[C@@H]2CCCO[C@H]12,-73.3
16,c1ccc(COC[C@H]2CC[C@H]3[C@H](CCN3Cc3cccnc3)O2)nc1,29.9
17,Cc1nnc([C@@]23CCO[C@@H]2CCN(S(=O)(=O)c2cccnc2)C3)o1,-1.36
18,Cn1nc(COCC2CC2)c2c1CN(C(=O)c1ccno1)CC2,8.85
19,CN(C)Cc1cc(-c2nccn2CCc2cccnc2)ccc1O,31.3
20,O=C(c1cn(-c2ccccc2)nn1)N1CCOCC(O)C1 (configuration not stated),-28.1
21,Cc1nc2n(n1)CC(NCc1cnn(-c3ccccc3)n1)CC2 (configuration not stated),-39.4
22,COCCN1CCC(NCc2ccc(C#N)cc2)C1 (configuration not stated),57.4
23,Cc1ccccc1CN(C)C(=O)c1cc(C2CCCN2C)ccn1 (configuration not stated),34
24,CCN(Cc1ccccc1O)CC1(C)Cc2c(N)nc(N)nc2O1 (configuration not stated),16.7
